Data published in the supplement of paper PMC7366291.
Where a name gives a salt, the structure may show the parent alone. ± gives the standard deviation.

system: Danio rerio Tg(wt1b:EGFP) embryo, pronephros; experiment: glomerular separation, fold change vs DMSO control; higher = glomeruli further apart (abnormal); details: 25 µM; exposure: 24-48 hpf
Method in brief: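 Distances and angles describing the pronephros were computed by a Fiji macro from 16 reference points set manually on maximum projections of dorsal images. These images came from dechorionated Tg(wt1b:EGFP) zebrafish embryos held in agarose-filled 96-well plates after exposure to 25 μM compound in 0.5% DMSO, in HEPES-buffered E3 with 0.003% PTU, from 24 to 48 hpf at 28.5°C. Any value more than 2 SD from the feature mean was excluded. Features are stated as fold change relative to the mean of same-day DMSO-treated embryos.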

SMILES | glomerular separation
Nc1ccc(S(=O)(=O)Nc2nccs2)cc1 [Sulfathiazole] | 0.931 ± 0.36
N#Cc1ccc(C(c2ccc(C#N)cc2)n2cncn2)cc1 [Letrozole] | 1.1 ± 0.4
CC(C)NNC(=O)c1ccncc1 [Iproniazide phosphate] | 0.735 ± 0.21
O=C(O)c1cc(/N=N/c2ccc(S(=O)(=O)Nc3ccccn3)cc2)ccc1O [Sulfasalazine] | 0.959 ± 0.28
CN(C)[C@@H]1C(O)=C(C(N)=O)C(=O)[C@@]2(O)C(O)=C3C(=O)c4c(O)ccc(Cl)c4[C@@](C)(O)[C@H]3C[C@@H]12 [Chlortetracycline hydrochloride] | 1.18 ± 0.35
CCOCCn1c(N2CCCN(C)CC2)nc2ccccc21 [Emedastine] | 0.707 ± 0.16
C[N+](C)(C)CCOC(N)=O [Carbachol] | 0.868 ± 0.25
CCC(=O)O[C@]1(C(=O)SCF)[C@H](C)C[C@H]2[C@@H]3C[C@H](F)C4=CC(=O)C=C[C@]4(C)[C@@]3(F)[C@@H](O)C[C@@]21C [Fluticasone propionate] | 1.84 ± 0.75
O=c1[nH]c(=O)n([C@H]2C[C@H](O)[C@@H](CO)O2)cc1F [Floxuridine] | 0.88 ± 0.33
CCCc1nc2c(C)cc(-c3nc4ccccc4n3C)cc2n1Cc1ccc(-c2ccccc2C(=O)O)cc1 [Telmisartan] | 1.22 ± 0.41
Cn1c(=O)c2nc[nH]c2n(C)c1=O [Theophylline monohydrate] | 0.92 ± 0.21
CNCCC(Oc1ccc(C(F)(F)F)cc1)c1ccccc1 (configuration not stated) [Fluoxetine hydrochloride] | 1.23 ± 0.69
CCCNC(=O)NS(=O)(=O)c1ccc(Cl)cc1 [Chlorpropamide] | 1.09 ± 0.39
NCC[C@H](O)C(=O)N[C@@H]1C[C@H](N)[C@@H](O[C@H]2O[C@H](CN)[C@@H](O)[C@H](O)[C@H]2O)[C@H](O)[C@H]1O[C@H]1O[C@H](CO)[C@@H](O)[C@H](N)[C@H]1O [Amikacin hydrate] | 1.13 ± 0.48
CCCCc1nc(Cl)c(CO)n1Cc1ccc(-c2ccccc2-c2nnn[nH]2)cc1 [Losartan] | 0.969 ± 0.39
CCCNC(C)C(=O)Nc1ccccc1C (configuration not stated) [Prilocaine hydrochloride] | 1.28 ± 1.1
OCCN1CCN(CC/C=C2/c3ccccc3Sc3ccc(Cl)cc32)CC1 [Zuclopenthixol dihydrochloride] | 1.17 ± 0.21
CC(=O)SCC(Cc1ccccc1)C(=O)NCC(=O)OCc1ccccc1 (configuration not stated) [Racecadotril] | 1.45 ± 0.84
CC1=C(C(=O)O)N2C(=O)[C@@H](NC(=O)[C@H](N)c3ccc(O)cc3)[C@H]2SC1 [Cefadroxil] | 1.23 ± 0.49
NS(=O)(=O)c1cc(Cl)c(Cl)c(S(N)(=O)=O)c1 [Dichlorphenamide] | 0.91 ± 0.4
CCS(=O)(=O)CCn1c([N+](=O)[O-])cnc1C [Tinidazole] | 0.882 ± 0.35
O=c1[nH]cc(F)c(=O)[nH]1 [5-fluorouracil] | 0.802 ± 0.22
CC(C)(C)NC[C@@H](O)COc1cccc2c1CCCC2=O [(+) -Levobunolol hydrochloride] | 0.984 ± 0.46
CC(N)CCCC(C)(C)O (configuration not stated) [Heptaminol hydrochloride] | 1.19 ± 0.48
COc1ccc(C(=O)NCc2ccc(OCCN(C)C)cc2)cc1OC [Itopride] | 1.05 ± 0.44
CC(C)(C)NCC(O)c1cc(O)cc(O)c1 (configuration not stated) [Terbutaline hemisulfate] | 1.1 ± 0.36
CCN(CC)C(=O)N1CCN(C)CC1 [Diethylcarbamazine citrate] | 0.96 ± 0.28
